Laboratory results from PubChem BioAssay (NCATS).
Results filed as inconclusive are left out. The source made the active and inactive calls. The call rests on the fitted dose curve; in most records, active means well fitted cell-killing curve with a large enough effect; inconclusive means small, poorly fitted or top-dose-only effect, or effect the other way; inactive means flat fitted curve, though single readings scatter. Square brackets hold non-standard residues; d marks the D form. Peptide text beside a SMILES is read from it. * marks the point of attachment. ξ: configuration not given here. Hexanoyl = CCCCCC(=O)*; ξL = CC(C)CC(N)C(=O)O

Test: UWB1.289-WTBRCA1 Cancer Cell Toxicity qHTS against the NCATS CANVASS Library (AID 1347354)
Conditions: UWB1.289-WTBRCA1 viability, CellTiter-Glo luminescence, 72 h; series mostly up to 38.3 µM; activity change, negative = cytotoxicity: at the top concentration
Description: Natural products and their derivatives continue to be wellsprings of nascent therapeutic potential. However, many laboratories have limited resources for biological evaluation, leaving their previously isolated or synthesized compounds largely or completely untested. To address this issue, the Canvass library of natural products was assembled (https://tripod.nih.gov/canvass), in collaboration with academic and industry researchers, for quantitative high-throughput screening (qHTS) across a diverse set of cell-based and biochemical assays. The pure (>85% purity by liquid chromatography/mass spectrometry [LC/MS]) Canvass library of 346 natural products were submitted by 45 academic laboratories and companies around the world. We collected pure natural products to circumvent deconvolution and structure elucidation due to time and resource limitations. The library was formatted into 1536-well plates and evaluated in 50 qHTS (in an 11-pnt concentration series) bioassays with broad scope of disease-relevant mechanisms. The resulting data set from 50 different assays was then systematically analyzed to identify overall trends and specific natural products with interesting biological activities. Reported herein are the results of each individual qHTS and their corresponding assay protocol. National Center for Advancing Translational Sciences (NCATS), Rockville, MD National Institute of Health (NIH), Bethesda, Maryland
Cancer Cell Toxicity COV-362, OV-KATE, OV-SAHO, UWB1.289, UWB1.289-WTBRCA1, HEK-293, HPAF-II, Panc-1005, SW1088, and U-118MG-screen protocol. 1. In a 1536 well, white solid bottom tissue culture plates (Corning 7494), corresponding cells (COV-362, OV-KATE, OV-SAHO, UWB1.289, UWB1.289-WTBRCA1, HEK-293, HPAF-II, Panc-1005, SW1088, or U-118MG) were dispensed in each well at a final concentration of 1000 cells / well (6uL volume) using the Multidrop Combi (Thermo Fisher Scientific) dispenser. 2. The plates were incubated for 4 hours at 37 degrees C/5% CO2/95% Rh. 3. Compounds were pin transferred (~23nL volume) via Wako Pin-tool (Wako Automation, Richmond VA) equipped with a 1536 pin head. The assay plates were treated with compounds in an 11-pnt concentration series with a final concentration range of […] to 85uM. 4. Bortezomib was used as a single dose control (0.5mM column 4, rows 1 - 32) at a final concentration of 1.9uM and as a 16pnt titration (1mM; 1:2 dilution; 16-points; n = 2; column 3, rows 1 - 32) with final concentration range of 0.1nM - 3.8uM. 5. The assay plates were incubated for 72 hours at 37 degrees C/5% CO2/95% Rh. 6. 3uL CellTiter-Glo detection reagent was then added to the plates (columns 2 - 48, rows 1 - 32) and incubated at room temperature for additional 15min. 7. Luminescence signal was acquired via the ViewLux plate reader (PerkinElmer) using a clear filter, 2 second exposure and 2x binning settings.
On the % scale 0 is the no-effect control and ±100 the full control effect; potency means the concentration at half of the fitted maximal effect.

SMILES	outcome	activity change, negative = cytotoxicity	Potency
C[C@]12CCC[C@](C)(C(=O)O)[C@@H]1CC[C@@]1(C)c3cocc3CC[C@H]21	inactive		
CCC(C)=C1OC(=O)[C@H](C)[C@H](O)[C@H](Cc2cccnc2)NC(=O)C(NC(=O)c2ncccc2O)C(C)OC1=O (stereo not given in full)		3.58% (inactive)	
CC(C)=CC[C@H]1C[C@@]2(CC=C(C)C)C(=O)[C@](CC=C(C)C)(C(=O)C(C(=O)c3ccccc3)=C2O)C1(C)C			11.8 µM (active)
O[C@H]1C=C2[C@H]3CN(Cc4cc5c(cc43)OCO5)[C@H]2C[C@@H]1O		-17.6% (inactive)	
C=C1C[C@H]2O[C@@H]3[C@@H]4[C@H](CC[C@@](C)(O)[C@@H]42)[C@H](C)COC3(C)[C@@H](OC(=O)CCCCCCC)C[C@H]1O (stereo not given in full)	inactive		
CN1CCc2cc3c(c4c2C1(C)C(=O)c1cc(O)ccc1-4)OCO3 (stereo not given)	inactive		
CCCCCC(=O)N[C@@H](CC(C)C)C(=O)N[C@H](C=O)CCC(=O)O (Hexanoyl-Leu-Glu-aldehyde)	inactive		
CC[C@H]1[C@H](C)[C@H](c2cc(OC)c(OC)cc2OC)[C@@H](C)[C@H](c2cc(OC)c(OC)cc2OC)[C@@]12C=C(OC)C(=O)C=C2OC		3.47% (inactive)	
Cc1cc(O)cc2c1C(=O)c1c(O)cc(O)cc1C2=O		3.62% (inactive)	
C/C(=C\[C@H](C)C(=O)/C=C/CC1CC(=O)NC(=O)C1)[C@@H]1OC(=O)CCCC/C=C/[C@H](O)[C@@H](O)[C@@H]1C		-18% (inactive)	
O=Cc1ccc2n1C[C@]1(C[C@H](O)[C@@H](CO)O1)OC2	inactive		
C[n+]1cc2cc(C(N)=O)[nH]c3c(=N)c(Cl)c(N)c1c23	inactive		
CC[C@@H]1C[C@@]2(CC)OC(=O)[C@@]3(CC)[C@H](CC)[C@@H]1[C@@H]23	inactive		
CO[C@H]1[C@@H](OC(=O)/C(C)=C\[C@@H]2O[C@@H]2[C@H]2O[C@H]2C)[C@H](O)[C@H](OCC23C[C@@H]4[C@H](C)CC[C@H]4C4(C=O)CC2C=C(C(C)C)C34C(=O)O)O[C@@H]1C (stereo not given in full)	inactive		
C=C[C@]1(C)CC[C@@H]([C@H](C)C(=O)/C=C/C(C)(C)O)O1		2.74% (inactive)	
CN1CC[C@@]23c4ccccc4N[C@@H]1[C@@]21CCN(C)[C@@H]3Nc2ccccc21	inactive		
COc1ccc(-c2oc3cc(OC)cc(OC)c3c(=O)c2O)cc1		-2.19% (inactive)	
C/C=C(/CO)C(=O)O[C@@H]1[C@H](O)[C@@H](C(=O)OC)O[C@@H]2C[C@H]3OC(n4cnc5c(N)ncnc54)[C@H](OC)[C@H]3O[C@@]12O (stereo not given in full)		0.862% (inactive)	
C=C[C@](Cl)(CBr)CCC=C(C)C	inactive		
C/C=C1/CN2C3CC1C1C=CC(=O)N4c5ccccc5[C@@]3(C[C@@H]2C2=C[C@H]3C5CC6N(CC[C@@]67c6ccccc6N(C2=O)[C@@H]37)C/C5=C/C)[C@H]14 (stereo not given in full)			16.7 µM (active)

SMILES	outcome	activity change, negative = cytotoxicity	Potency
O=Cc1ccc2n1C[C@]1(OC2)O[C@H](CO)[C@@H](O)[C@@H]1O	inactive		
O=C1CC2OCC=C3CN4C5CC3C2[C@@H]2N1c1ccccc1[C@]52C[C@@H]4C1=C[C@H]2C3CC4N(CC[C@@]45c4ccccc4N(C1=O)[C@@H]25)C/C3=C/CO (stereo not given in full)		-14.7% (inactive)	
CC[C@@H](C)[C@H]1NC(=O)C(CC(C)C)NC(=O)[C@@H](CC(C)C)NC(=O)[C@H](Cc2c[nH]c3ccccc23)NC(=O)CNC(=O)[C@@H](CC(N)=O)NC1=O (stereo partly drawn) (cyclo(GW[dL][ξL][dI][dN]))	inactive		
C[C@H]1C=C[C@H]2CCCC[C@@H]2[C@H]1C(=O)[C@H]1CC2=C(C(=O)O)CCN2C1=O		0.939% (inactive)	
COc1ccc([C@@H]2CC(=O)c3c(cc(O)c(C/C=C(\C)CCC=C(C)C)c3O)O2)cc1		-3.16% [at 7.64 µM] (inactive)	
COc1ccc([C@@H]2c3cc4c(cc3C[C@H](C)C2C)OCO4)cc1OC (stereo not given in full)		-20% (inactive)	
O=C1c2c(O)cc(O)cc2OC(c2ccc(O)cc2)C1O (stereo not given)		1.27% (inactive)	
C/C(=C\CC[C@@H](C)[C@H]1CC[C@]2(C)C3=CCC4C(C)(C)[C@@H](O)C[C@@H](O)[C@]4(C)C3[C@H](O)C[C@@]12C)CO (stereo not given in full)	inactive		
C=C[C@@]1(C)CC[C@@H]([C@H](C)C(C)=O)O1	inactive		
C/C1=C/[C@@H](C)[C@H](O)[C@@H](O)/C=C/CC/C=C/C(=O)O[C@@H]1[C@H](C)C(=O)CCCC1CC(=O)NC(=O)C1	inactive		
COc1c(O)cc2c(c1O)C(=O)c1c(coc1C)C2=O	inactive		
CC(C)=CCC[C@]12c3cc4c(cc3CC[C@@]1(C)[C@H](C)CC[C@@H]2O)[nH]c1ccccc14		1.35% (inactive)	
C[C@H](CCC(O)C(C)(O)CO)[C@@]1(O)CC[C@@]2(C)C3=C(CC[C@@]21C)[C@@]1(C)CCC(OC(=O)CCC(=O)O)C(C)(C)[C@@H]1CC3 (stereo not given in full)		-3.46% (inactive)	
COc1ccc2[nH]c3c(c2c1)CCN1C[C@H]2C[C@@H](OC(=O)c4cc(OC)c(OC)c(OC)c4)[C@H](OC)[C@@H](OC)[C@H]2C[C@H]31		-0.13% (inactive)	
CC[C@@H]1[C@H](C)[C@H](c2cc(OC)c(OC)cc2OC)[C@@H](C)[C@H](c2cc(OC)c(OC)cc2OC)[C@]12C=C(OC)C(=O)C=C2OC		-2.91% (inactive)	
C=C(C)C(=O)O[C@H]1C[C@@]2(C)OC(=CC2=O)/C(C)=C\[C@H]2OC(=O)C(=C)[C@H]12			10.6 µM (active)
CC1=C(C)C(=O)OC(C(C)C2(O)CCC3C4C5OC5C5(O)CC=CC(=O)C5(C)C4CCC32C)C1 (stereo not given)		-13.5% (inactive)	
COc1cc2c(c(O)c1O)C(=O)c1c(coc1C)C2=O			18.8 µM (active)
C/C=C/[C@H]1[C@H]2C(=O)c3c(O)c(C)c(O)c(C)c3[C@]1(C(=O)O)C(=O)C=C2C	inactive		
CC[C@@H](c1cc(OC)c(OC)cc1OC)[C@H](C)[C@@H](/C(C)=C/c1cc(OC)c(OC)cc1OC)c1cc(OC)c(OC)cc1OC			inactive
